From the supplement of paper PMC6555819

Experiments:
Test in all cases: PBM binding z-score (relative to random genomic background probes); higher = stronger binding; sequences stand for … in GC…GCGATTGACAGCGTAGAATGAAGG
[1] = system: PPARg:RXRa DBDmut IVT, anti-RXR (DBD mutation: RXRa K156A/R161A, NR concentration 270 nM, RXRa partner concentration 90 nM)
Summary of the method: (§1)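 Each nuclear receptor dimer, without ligand, was incubated for 1 h on custom Agilent 4×180K protein-binding microarrays. Binding was detected with antibodies against each partner (one per run), and scanned fluorescence was regression-normalized. The binding z-scores are referenced to random human genomic background probes.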

[2] = system: PPARg:RXRa IVT, anti-PPARg (NR concentration 270 nM, RXRa partner concentration 90 nM)
Summary of the method: as §1

[3] = system: PPARg DBDmut:RXRa IVT, anti-PPARg (DBD mutation: PPARg1 K132A/R137A, NR concentration 270 nM, RXRa partner concentration 90 nM)
Summary of the method: as §1

[4] = system: PPARg DBDmut IVT, anti-PPARg (DBD mutation: PPARg1 K132A/R137A, NR concentration 270 nM)
Summary of the method: as §1

[5] = system: PPARg homodimer (NR concentration 180 nM)
Summary of the method: as §1

[6] = system: PXR:RXRa (NR concentration 270 nM, RXRa partner concentration 90 nM)
Summary of the method: as §1

[7] = system: PXR homodimer (NR concentration 270 nM)
Summary of the method: as §1

[8] = system: RARa:RXR (NR concentration 270 nM, RXRa partner concentration 90 nM)
Summary of the method: as §1

[9] = system: RARa homodimer (NR concentration 270 nM)
Summary of the method: as §1

[10] = system: RARb:RXRa (NR concentration 270 nM, RXRa partner concentration 90 nM)
Summary of the method: as §1

[11] = system: RARb homodimer (NR concentration 270 nM)
Summary of the method: as §1

[12] = system: RARg:RXRa (NR concentration 270 nM, RXRa partner concentration 90 nM)
Summary of the method: as §1

[13] = system: RARg homodimer (NR concentration 270 nM)
Summary of the method: as §1

[14] = system: RXRa DBDmut IVT, anti-RXR (DBD mutation: RXRa K156A/R161A, NR concentration 90 nM)
Summary of the method: as §1

[15] = system: RXRa homodimer (NR concentration 180 nM)
Summary of the method: as §1

[16] = system: THRa:RXRa (NR concentration 90 nM, RXRa partner concentration 90 nM)
Summary of the method: as §1

[17] = system: THRa homodimer (NR concentration 90 nM)
Summary of the method: as §1

[18] = system: VDR homodimer (NR concentration 270 nM)
Summary of the method: as §1

Sequence	PBM binding z-score [1]	PBM binding z-score [2]	PBM binding z-score [3]	PBM binding z-score [4]	PBM binding z-score [5]	PBM binding z-score [6]	PBM binding z-score [7]	PBM binding z-score [8]	PBM binding z-score [9]	PBM binding z-score [10]	PBM binding z-score [11]	PBM binding z-score [12]	PBM binding z-score [13]	PBM binding z-score [14]	PBM binding z-score [15]	PBM binding z-score [16]	PBM binding z-score [17]	PBM binding z-score [18]
ATATGTAGGTTATATCCGGGTCATTCAGGCTATG	6.81	6.59	5.13	2.59	3.38	3.78	2.63	3.9	1.12	2.13	2.73	3.85	1.81	1.22	2.84	3.82	2.73	3.33
ACTAGTTGGTCAGCTCAGGTCACACACAATTCGG	1.24	2.1	0.448	1.3	1.64	3.54	0.961	2.58	1.11	2.7	3.56	2.3	2.88	0.763	1.93	4.66	4.32	1.46
ACTATTAGTTGGGACGAGGGCAACCGATAGGTTG	-0.0902	0.659	0.777	0.502	0.934	0.478	0.579	0.451	0.563	1.03	1.37	0.644	0.82	0.0733	0.516	1.64	0.629	1.12
AATATAGGGTCACTAGGCCAGAGTAGGTACGAAT	5.21	6.14	2.32	1.64	2.41	3.05	0.508	4.66	0.81	4.11	3.3	5.24	4.94	2.94	5.71	3.61	1.67	2.21
ACTAGCAGGCCAAGGATCACTCAAGATTAGTCCG	0.88	0.675	-0.388	-0.36	0.0853	-0.479	-0.469	-0.293	0.362	0.296	-0.025	0.215	0.422	-0.378	0.137	-0.0655	-0.556	-0.55
TCTGCTAGGTCAACGATGGTCAGCTATTCTGCTA	4.2	4.42	0.0784	0.733	0.972	1.41	-1.08	2.24	-0.753	4.11	3.16	3.99	4.93	0.833	2.46	3.03	0.599	-0.371
CCTCAAAGTTCAACTAAGGTAACGTAAAGCACGC	0.946	0.996	1.12	0.201	4.29	5.71	4.04	4.47	3.41	5.33	4.3	6.18	6.74	4.41	5.11	5.29	2.38	4.44
GTACCAAGGTGAATAGTTCGTTGATGAGTAGGCG	1.57	1.94	0.321	0.393	0.906	0.39	0.918	0.576	0.742	1.94	1.71	1.94	1.34	-0.0101	0.854	1.39	0.601	0.698
